Screens as filed in PubChem.
HCT116 PTEN-null: suppresses growth of cells with PTEN deletion. HCT116 PTEN-null viability, CellTiter-Glo, 60 h; stronger effect = lower value. viability, % at 10 µM. 140,000 compounds, 1.2% hits;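 active = viability at or below a set limit, 4 SD under the median of all tested compounds, cut at about 3.7% in these data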;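 note: PTEN knockout HCT116 line with beta catenin targeted HCT116 as companion control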
Lmaj promast: inhibitors of Leishmania major promastigote growth. Leishmania major promastigotes, resazurin fluorescence viability. inhibition, % at 10 µM. 200,000 compounds, 9% hits. AID 1063; in the data active = inhibition above about 50%;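 note: promastigotes grown with compound for 44 hours at 28 °C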
INS promoter inh: TRM-6 insulin promoter activity inhibition; inhibition, % at 2 µM; 130,000 compounds, 0.9% hits; TRM-6 cells (human fetal islet line), insulin promoter-eGFP reporter, imaging; reporter expression induced with tamoxifen;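 active = inhibition above the mean plus 3 SD, with well images judged a real hit on visual review, cut at about 60% in these data, passing the limit was not always enough; inconclusive = inhibition over the cutoff but images rejected on review; inactive = inhibition not above the cutoff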
Autophagy mod: autophagy modulation, high-content screen. MEF GFP-LC3 puncta imaging; test concentration mostly 10 µM. 190,000 compounds, 0.98% hits. calls only at 10 µM (by protocol);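 active = percentage of spot-positive cells more than 3 SD above its plate mean, without a fluorescence outlier flag or 80% toxicity; inconclusive = no clear call, values can overlap the other calls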
Insulin prom up: MIN6 insulin promoter up-regulation. MIN6 insulin promoter-GFP reporter, high-content imaging; stronger effect = higher value. z-score at 5 µM. 190,000 compounds, 0.3% hits. AID 1625;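 active = z-score above 3 at 5 µM with at least 500 cells counted in the well; inconclusive = wells under 500 cells, flagged as cytotoxic or low count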
HCT116 bCat-KO: beta-catenin-lacking colon tumor cell growth suppression | HCT116 beta-catenin knockout viability, CellTiter-Glo, 60 h; stronger effect = lower value | viability, % at 10 µM | 140,000 compounds, 1.5% hits | AID 818;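 active = viability at or under a set limit, the compound median less 4 SD, cut at about 6% in these data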
Numbers stand for hits; n = inactive; u = inconclusive; x = not tested or not shown. Hits are enriched below; roughly 9.6% of the tested compounds scored in any of these assays.

SMILES	HCT116 PTEN-null	Lmaj promast	INS promoter inh	Autophagy mod	Insulin prom up	HCT116 bCat-KO
O=c1ccnc(S/C=C/c2ccccc2)[nH]1	n	n	x	n	n	n
Cc1cccc(NC(=S)NC2CC3CCCC(C2)N3Cc2cccs2)c1 (configuration not stated)	n	89	x	n	n	n
O=C(c1ccccc1)N(Cc1cccs1)C1CCS(=O)(=O)C1 (configuration not stated)	n	n	n	n	n	n
CCOC(=O)CSC1=C(C#N)C(c2ccccc2)C(C(C)=O)=C(C)N1 (configuration not stated)	n	n	n	n	n	n
O=C(Cn1c(C(=O)N2CCN(C3CCCCC3)CC2)cc2sccc21)c1ccccc1	n	81.1	x	n	n	n
Cc1ccc(/C=N/Nc2nncc(-c3ccccc3)n2)o1	x	n	x	n	n	x
Cc1cc(CN(C)C)c(O)c(C2(C)CCCCC2)c1	n	n	n	n	n	n
O=C1CCCC2=C1C(c1ccccn1)Nc1ccc(C(=O)c3ccccc3)cc1N2 (configuration not stated)	n	67	n	n	n	n
CC(C)c1ccc(/C=N/NC(=O)C(=O)NCCCN2CCOCC2)cc1	n	n	n	n	n	n
CC(C)Cn1c(=O)c2ccccc2n2c(SCC(=O)N3c4ccccc4CC3C)nnc12 (configuration not stated)	n	71.8	n	n	n	n
c1coc(-c2nc3c4c5c(sc4ncn3n2)CCCC5)c1	n	n	n	n	n	n
O=C(COC(=O)CSc1ccc2ccccc2c1)Nc1ccccc1OC(F)F	n	n	x	n	n	n
CCC(=O)NC(/C=C/c1ccccc1)c1cc([N+](=O)[O-])c2cccnc2c1O (configuration not stated)	n	n	x	n	n	n
Cc1ccc(NC(C)C(=O)N/N=C/c2ccc([N+](=O)[O-])s2)cc1 (configuration not stated)	x	100	x	n	n	x
CCC(c1nnnn1CCc1ccccc1)N(Cc1ccco1)Cc1cc2cc(C)cc(C)c2[nH]c1=O (configuration not stated)	n	89.7	x	n	n	n
CC(C)c1cc(N2CCN(C(=O)c3ccco3)CC2)n2c(nc3ccccc32)c1C#N	n	52	x	n	n	n
COc1ccc2nc(C)cc(Nc3ccccc3O)c2c1	x	59	n	n	x	x
CCc1ccc(NC(=O)C2(c3ccccc3)CC2(Cl)Cl)cc1 (configuration not stated)	n	95.7	n	n	n	n
Cn1c(SCC(=O)Nc2cccc3ccccc23)nc(O)cc1=O	n	n	n	n	n	n
COc1ccc(CCNC(=S)N2CCC(C(=O)c3ccc(F)cc3)CC2)cc1OC	x	n	n	n	n	x
CC(CN1CCN(C)CC1)OC(=O)c1ccc(Cl)cc1Cl (configuration not stated)	n	n	n	n	n	n
CCc1cccc(CC)c1-n1c(SCC(=O)N2CCc3ccccc3C2)nnc1-c1cccnc1	n	98.8	n	n	n	n
Clc1ccc(CN2C3=NCCN3c3ccccc32)cc1Cl	n	65	x	n	n	n
COc1ccc(/C=N/N=C/c2ccc(OC)c(OC)c2)cc1OC	n	n	x	n	n	n
CCOc1ccc(-c2nnc(NC(=O)c3ccc(OCC(C)C)c(OC)c3)o2)cc1	n	98	x	n	n	n
SMILES	HCT116 PTEN-null	Lmaj promast	INS promoter inh	Autophagy mod	Insulin prom up	HCT116 bCat-KO
CCc1ccc(CNc2ccc3c(c2)ncn3C)cc1	n	n	n	n	n	n
OCCN(Cc1ccccc1)C(=S)Nc1ccc(F)cc1	x	n	x	n	n	x
Cc1nn(C)c(C(=O)NNC(=S)NCC(C)C)c1Cl	n	n	n	n	n	n
COC(=O)c1sc(N)c(C(=O)OC)c1COC(=O)C1CC(=O)N(Cc2ccco2)C1 (configuration not stated)	n	51	n	n	n	n
Cc1cc(C)c(C#N)c(SCC2COc3ccccc3O2)n1 (configuration not stated)	n	n	n	n	3.48	n
COc1ccccc1CN1C[C@@H]2C[C@@H](c3[nH]c4c(C)cccc4c3C)N3CCC[C@@]23C1=O	x	53	x	n	n	x
COc1ccc2c(c1)[nH]c1c(N3CCSCC3)ncnc12	x	x	x	x	n	x
Cc1cc(N2CCN(C)CC2)nc2ccc(NC(=S)NCCCN3CCN(C)CC3)cc12	x	n	x	n	n	x
O=C(NC1CCCCC1)C(c1cccnc1)N(C(=O)CCl)c1ccccc1Cl (configuration not stated)	n	68.1	n	n	x	n
O=C(CSc1nnc(-c2ccncc2)n1-c1ccc(Cl)cc1)NCc1cccs1	n	n	n	n	n	n
